Data: PubChem BioAssay (NCI)
Where “and” joins values, the source holds several entries; their conditions need not be identical. Identical values can stand only once. Compounds without any hit were thinned out: in the full panel of roughly 83,000, 20% have a hit.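 In brief: 96-well plates, 48 h treatment, single concentration, percent growth endpoint.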 A number with no mark means an inactive call. Calls of active or inactive are those of the source. The calls were made as follows: active = growth percent below 10; inactive = the rest.

system: MOLT-4 leukemia; experiment: NCI-60 one-dose screen, 48 h (100 = growth as untreated, 0 = no growth, -100 = all killed); conditions: 10 µM unless noted

Structure (SMILES) | growth
Cn1c(-c2ccccc2)cc(=O)cc1-c1ccccc1 | 81.4%
O=C1C2=C(Nc3cc(Cl)ccc3N2)OC1c1c[nH]c2ccc(COc3ccccc3)cc12 (centres undefined) | 77.3%
COc1ccc(S(=O)(=O)c2ccc(F)cc2)cc1 | 92.3%
CCOP(=O)(OCC)/C(C#N)=C/c1c(C)[nH]c2ccccc12 | 97.9%
COc1ccc(CCNC(=S)NN)cc1OC | 108%
CS(=O)(=O)OCC1NC(=O)C(COS(C)(=O)=O)NC1=O (centres undefined) | 91.6% and 69%
COc1cc(NCCCCCCCNC(C)C)c2nccc(C)c2c1 | 80%
N=c1sc2ccccc2n1CC(=O)O | 117%
O=C1C=CC(=O)N1Cc1ccco1 | 79.5%
N=C(N)N1CCc2ccccc2C1 | 88.3% and 106%
Cc1ccc(C(=O)c2ccc(C)cc2)cc1 | 82.5% and 97.8%
COC(=O)c1ccccc1Cl | 105%
O=C(Nc1ccccc1)OCC(CN1CCCCC1)OC(=O)Nc1ccccc1 (centres undefined) | 64.8% and 87.9%
N=C(N=C(N)N)N1CCOCC1 | 105% and 102%
Cc1cc2nc3ccc(=[N+](C)C)cc-3sc2cc1N | -10.7% (active) and -19.8% (active)
O=C1C=CC(n2cc(F)c(=O)[nH]c2=O)O1 (centres undefined) | 54.4%
O=C1CCC(=O)N1CC1CC2CCC1C2 (centres undefined) | 54.1% and 111%
NCCSSC/C=C\CSSCCN | 98%
COC(=O)c1nc(N)nc(C(=O)OC)c1C(=O)c1cccc2ccccc12 | 112%
COc1ccc(COC=O)cc1 | 102%

Structure (SMILES) | growth
CCCCNC(=O)c1ccccc1C | 98.5%
CC(=O)c1cccc(OC(=O)c2ccccc2)c1 | 84.7%
CCNC1=CC(=O)c2ncccc2C1=O | 52.6%
O=C(/C=C/C=C/c1ccc2c(c1)OCO2)N1CCCCC1 | 98.3% and 84%
CCN(CC)Cc1cc2[nH]c3c4ccc(Cl)cc4ncc3c2cc1OC | 40.4%
C/C=C/C(=O)OCCCCCCCCCCCC | 83.1%
COc1ccc(CCn2cnn3c(=O)c4ccccc4nc3c2=O)cc1OC | 102% and 112%
N#Cc1c[nH]n2ccnc12 | 109%
NC1=NC(c2ccccc2)N=C(Nc2ccccc2)N1 (centres undefined) | 65.7% and 71.4%
Cc1nc(Nc2ccc(Cl)cc2)c2cnn(-c3ccccc3)c2n1 | 106%
CC(C)(C)C1=CC(=O)C(C(C)(C)C)=CC1=O | 83.4% and 105%
CC1(C)OC(=O)C(=Cc2ccc(C#N)cc2)C(=O)O1 | 103% and 80.1%
COC(=O)CCOc1ccccc1 | 98.6%
Cc1cc(-c2ccc(N=Nc3c(C)nn(-c4ccc(S(=O)(=O)O)cc4)c3O)c(C)c2)ccc1N=Nc1ccc(O)c(C(=O)O)c1 | 102%
OCc1ccccc1F | 91.8%
O=C(O)c1cc(=O)[nH]c(=O)[nH]1 | 98.5% and 91.5%
O=C(O)c1cccc(Br)c1 | 85.9% and 96.2%
CCN(CC)C(CC(=O)c1ccccc1)C(=O)c1ccccc1 (centres undefined) | 27.9%
O=S(=O)(O)c1ccc2cc(O)ccc2c1 | 103%
